Broadly, the AC50 is the midpoint of the concentration-response curve, whichever way the signal moves.

This is an account of results in PubChem BioAssay (EPA / NIEHS).

Results filed as inconclusive are left out. Activity calls are given as the source filed them. Rule for the calls: active = hit-call score of the fitted dose curve at least 0.9, where 1 is the maximum; inconclusive = response in the unintended direction; inactive = score below 0.9.

One assay in a line: CCTE_Shafer_MEA_dev_LDH: CCTE's Lactate Dehydrogenase Assay for Cytotoxicity in the Neural Network Formation Assay, Shafer Lab (AID 2284068).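 Note: exposure for twelve days from plating with re-dosing on DIV 5 and 9.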 How it is done:
(§1) CCTE_Shafer_MEA_dev assay is conducted using Axion Biosystems 48 well microelectrode array (MEA) plates and Maestro recording system. Each well of the MEA plate contains a grid of 16 microelectrodes embedded in the culture surface. Electrically active cells, such as neurons, can be cultured over the electrodes, and electrical activity in these cells can be recorded extracellularly. The spontaneous firing of neurons is captured from each electrode on a microsecond timescale providing both temporally and spatially precise data. […] The CCTE_Shafer_MEA_dev assay uses primary cultures of rat cortical neurons. Recordings are made on days post-plating 5, 7, 9 and 12. As these cultures mature over time, neural networks develop functional activity and form cohesive networks in which electrical activity can be highly coordinated. CCTE_Shafer_MEA_dev_LDH is 1 of 19 assay components of the CCTE_Shafer_MEA_dev assay. It measures the lactate dehydrogenase enzyme activity using spectrophotometry.Data from the assay component CCTE_Shafer_MEA_dev_LDH was analyzed into 1 assay endpoint. This assay endpoint, CCTE_Shafer_MEA_dev_LDH, was analyzed in the positive analysis fitting direction relative to DMSO as the negative control and baseline of activity. Using a type of viability reporter, loss-of-signal activity can be used to understand cell viability.
On the day prior to culture, each well was coated thoroughly with 150 uL of 0.05% polyethyleneimine (PEI, Sigma Cat P3143) in 50 mM HEPES (Sigma Cat H7523) at a pH of 8. The plate was incubated at 37C for one hour. PEI was rinsed out with 500 uL of sterile water three times. Plates were stored at 4C until the day of culture. This culture was plated at a seeding density of 1.5 x 10^5 cells/well on a 48-well MEA plate, prepared as described above. Cells were administered via a 25 uL media/laminin ([…]; Sigma Cat L2020-1MG) drop directly onto the microelectrode array, as adding the cells with the laminin results in better attachment than pre-coating with laminin. After 2 hours, an additional 475 uL of cortical media was added and the cells returned to the incubator. Exposure starts at day 0 of plating and is continued over twelve days of network development until the experiment is terminated. Cells are fed with fresh medium on DIV 5 and 9, following the recordings on those days. The entire volume of media in the well is exchanged and any vehicle or compound treatment is renewed. Complete details are found in OP-NHEERL/ISTD/SBB/TJS/2015-03-r0 (available on request, email shafer.tim@epa.gov). Measurement of the electrical activity is non-invasive, and recordings can be made from the same plate over multiple different days of the culture. In cortical neurons, this allows for the measurement of extracellular action potentials over the period during which networks form in the MEA plate.
Turning to `c1ccc2ccccc2c1`, the outcome was inactive.

`Oc1ccccc1`: the result was inactive.

As to `CC(C)(c1cc(Br)c(O)c(Br)c1)c1cc(Br)c(O)c(Br)c1`, the compound was classed as inactive.

Turning to `CC/C(=C(/CC)c1ccc(O)cc1)c1ccc(O)cc1`, the half-maximal activity concentration (AC50) was 19.5 µM (active).

Regarding `CN1C(=O)CC[C@H]1c1cccnc1`, the result was inactive.

A short description of a further assay: CCTE_Shafer_MEA_acute_AB: CCTE's Alamar Blue Assay for Cytotoxicity in the Neural Acute Assay, Shafer Lab (AID 2284069).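 Note: active compounds lower the viability signal compared with DMSO wells.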 The procedure, abridged: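 Resazurin reduction (CellTiter Blue, 1:6 in fresh medium) read at ex 544/em 590 nm marks viability loss relative to DMSO. Cells: primary rat cortical neuron networks on microelectrode arrays, treated after baseline recording at 13 or 15 days in vitro.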
Turning to `CN(C)c1ccc(C(=C2C=CC(=[N+](C)C)C=C2)c2ccc(N(C)C)cc2)cc1`, the AC50 is 11.2 µM (active).

Turning to `CN(C)C(=O)C1(N2CCCCC2)CCN(CC[C@@]2(c3ccc(Cl)c(Cl)c3)CN(C(=O)c3ccccc3)CCO2)CC1`, the call was inactive.

With `Clc1ccccc1C(c1ccccc1)(c1ccccc1)n1ccnc1`, the compound was called inactive.

Turning to `CC(O)CC(C)(C)O` (configuration not stated), the outcome was inactive.

In the case of `Cc1c2ccccc2c(C)c2c1ccc1ccccc12`, the outcome was inactive.

`C[C@]12CC[C@@H]3c4ccc(O)cc4CC[C@H]3[C@@H]1CC[C@H]2O`: the result was inactive.

As to `Cc1cc2c(cc1C(F)(F)F)N(C(=O)Nc1ccc(Oc3cccnc3C)nc1)CC2`, the result was inactive.

With `NC(=O)c1nc(-c2cccc(-c3cc(F)ccc3OCC(F)(F)C(F)(F)F)c2)n[nH]1`, the call was inactive.

With `CC[C@@H]1C[C@H](N(Cc2cc(C(F)(F)F)cc(C(F)(F)F)c2)C(C)=O)c2cc(C(F)(F)F)ccc2N1C(=O)OC(C)C`, the compound was called inactive.

Turning to `CC(=O)N1CCN(c2ccc(OC[C@H]3CO[C@](Cn4ccnc4)(c4ccc(Cl)cc4Cl)O3)cc2)CC1`, the compound was called inactive.

Regarding `COc1cccc([C@H](O)C2CCN(CCc3ccc(F)cc3)CC2)c1OC`, the result was inactive.

As to `CCCCCCCCCCCCO`, the call was inactive.

In the case of `O=C1O[C@H]([C@@H](O)CO)C(O)=C1O`, the outcome was inactive.

For the compound `CC(C)(c1cc(Br)c(O)c(Br)c1)c1cc(Br)c(O)c(Br)c1`, the call was inactive.

`CC/C(=C(/CC)c1ccc(O)cc1)c1ccc(O)cc1`: the result was inactive.

As to `CN1C(=O)CC[C@H]1c1cccnc1`, the compound was called inactive.

Regarding `CO[C@H]1/C=C/O[C@@]2(C)Oc3c(C)c(O)c4c(O)c(c(/C=N/N5CCN(C)CC5)c(O)c4c3C2=O)NC(=O)/C(C)=C\C=C\[C@H](C)[C@H](O)[C@@H](C)[C@@H](O)[C@@H](C)[C@H](OC(C)=O)[C@@H]1C`, the compound was classed as inactive.

As for `O=C(O)c1ccccc1-n1cc(C(=O)O)c(=O)c2cc(Nc3c(F)cc(F)cc3Cl)c(Cl)cc21`, the compound was classed as inactive.

Regarding `CC1=CC(=O)/C(=C(/C)O)C(=O)O1`, the result was inactive.

For `c1ccc2n[nH]nc2c1`, the outcome was inactive.

Take `NCc1cccc(C2CCN(C(=O)c3ccc(C#Cc4ccccc4F)o3)CC2)c1`: the compound was classed as inactive.

Take `COc1cc(C(=O)NC2CCN(C)CC2)ccc1Nc1ncc2c(n1)N(C1CCCC1)CC(F)(F)C(=O)N2C`: the call was inactive.

As for `CCCCCCCCOC(=O)c1cc(O)c(O)c(O)c1`, the outcome was inactive.

`CCN(CC)C(=O)c1cc(S(=O)(=O)Cc2ccccc2)c(N2CCC(c3ccccc3)CC2)cc1N(CC)CCN(C)C`: the call was inactive.

Take `CC(C)(C)c1cc(/C=C2\SC(N)=NC2=O)cc(C(C)(C)C)c1O`: the compound was classed as inactive.

For the compound `OC12N=C(c3ccccc3)SC1Cc1cc(Cl)ccc12` (configuration not stated), the call was inactive.

In the case of `CN(C[C@@H](CC[N+]12CCC(C3CCCCC3)(CC1)CC2)c1ccc(Cl)c(Cl)c1)C(=O)c1cc(C(F)(F)F)cc(C(F)(F)F)c1`, the AC50 was 20 µM (active).

For the compound `O=c1[nH]sc2ccccc12`, the compound was called inactive.

The nature of the next assay: CCTE_Shafer_MEA_dev_AB: CCTE's Alamar Blue Assay for Cytotoxicity in the Neural Network Formation Assay, Shafer Lab (AID 2284083).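 Note: resazurin reduction fluorescence as viability of cultured neurons; twelve days of exposure from plating with re-dosing on DIV 5 and 9.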 How it is done: as §1, with “CCTE_Shafer_MEA_dev_AB” for “CCTE_Shafer_MEA_dev_LDH”, “resazurin reduction” for “lactate dehydrogenase enzyme activity”, “fluorescence.Data” for “spectrophotometry.Data”, “CCTE_Shafer_MEA_dev_AB,” for “CCTE_Shafer_MEA_dev_LDH,”
On the day prior to culture, each well was coated thoroughly with 150 uL of 0.05% polyethyleneimine (PEI, Sigma Cat P3143) in 50 mM HEPES (Sigma Cat H7523) at a pH of 8. The plate was incubated at 37C for one hour. PEI was rinsed out with 500 uL of sterile water three times. Plates were stored at 4C until the day of culture. This culture was plated at a seeding density of 1.5 x 10^5 cells/well on a 48-well MEA plate, prepared as described above. Cells were administered via a 25 uL media/laminin (20 ng/ml; Sigma Cat L2020-1MG) drop directly onto the microelectrode array, as adding the cells with the laminin results in better attachment than pre-coating with laminin. After 2 hours, an additional 475 uL of cortical media was added and the cells returned to the incubator. […]
In general terms: The colour change of resazurin is a common sign of viable cells or microbes.
As for `O=C1O[C@H]([C@@H](O)CO)C(O)=C1O`, the outcome was inactive.

As to `CC/C(=C(/CC)c1ccc(O)cc1)c1ccc(O)cc1`, the call was inactive.

For `CN1C(=O)CC[C@H]1c1cccnc1`, the result was inactive.

A further assay can be described thus: CCTE_Shafer_MEA_acute_LDH: CCTE's Lactate Dehydrogenase Assay for Cytotoxicity in the Neural Acute Assay, Shafer Lab (AID 2284086).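 Note: active means LDH release rises above DMSO vehicle level.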 The procedure, abridged:
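Released lactate dehydrogenase, read at 490 nm, indicated cytotoxicity after acute 40-min compound treatment of rat cortical neuron networks grown on 48-well MEA plates.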
Consider `CN(C)c1ccc(C(=C2C=CC(=[N+](C)C)C=C2)c2ccc(N(C)C)cc2)cc1`, for which the AC50 was 7.76 µM (active).

Consider `CN(C)C(=O)C1(N2CCCCC2)CCN(CC[C@@]2(c3ccc(Cl)c(Cl)c3)CN(C(=O)c3ccccc3)CCO2)CC1`, for which the call was inactive.

As to `Clc1ccccc1C(c1ccccc1)(c1ccccc1)n1ccnc1`, the compound was classed as inactive.

In the case of `CC(O)CC(C)(C)O` (configuration not stated), the compound was classed as inactive.

As to `Cc1c2ccccc2c(C)c2c1ccc1ccccc12`, the call was inactive.

Regarding `Cc1cc2c(cc1C(F)(F)F)N(C(=O)Nc1ccc(Oc3cccnc3C)nc1)CC2`, the call was inactive.

For the compound `NC(=O)c1nc(-c2cccc(-c3cc(F)ccc3OCC(F)(F)C(F)(F)F)c2)n[nH]1`, the compound was called inactive.

Take `CC(=O)N1CCN(c2ccc(OC[C@H]3CO[C@](Cn4ccnc4)(c4ccc(Cl)cc4Cl)O3)cc2)CC1`: the call was inactive.

Consider `COc1cccc([C@H](O)C2CCN(CCc3ccc(F)cc3)CC2)c1OC`, for which the call was inactive.

Consider `O=C1O[C@H]([C@@H](O)CO)C(O)=C1O`, for which the call was inactive.

Regarding `CO[C@H]1/C=C/O[C@@]2(C)Oc3c(C)c(O)c4c(O)c(c(/C=N/N5CCN(C)CC5)c(O)c4c3C2=O)NC(=O)/C(C)=C\C=C\[C@H](C)[C@H](O)[C@@H](C)[C@@H](O)[C@@H](C)[C@H](OC(C)=O)[C@@H]1C`, the call was inactive.

`O=C(O)c1ccccc1-n1cc(C(=O)O)c(=O)c2cc(Nc3c(F)cc(F)cc3Cl)c(Cl)cc21`: the compound was classed as inactive.

For `CC1=CC(=O)/C(=C(/C)O)C(=O)O1`, the compound was classed as inactive.

On to `c1ccc2n[nH]nc2c1`, for which the compound was classed as inactive.

As to `NCc1cccc(C2CCN(C(=O)c3ccc(C#Cc4ccccc4F)o3)CC2)c1`, the compound was called inactive.

Regarding `COc1cc(C(=O)NC2CCN(C)CC2)ccc1Nc1ncc2c(n1)N(C1CCCC1)CC(F)(F)C(=O)N2C`, the call was inactive.

Turning to `CCCCCCCCOC(=O)c1cc(O)c(O)c(O)c1`, the outcome was inactive.

For `CCN(CC)C(=O)c1cc(S(=O)(=O)Cc2ccccc2)c(N2CCC(c3ccccc3)CC2)cc1N(CC)CCN(C)C`, the compound was classed as inactive.

For the compound `OC12N=C(c3ccccc3)SC1Cc1cc(Cl)ccc12` (configuration not stated), the outcome was inactive.

Regarding `CN(C[C@@H](CC[N+]12CCC(C3CCCCC3)(CC1)CC2)c1ccc(Cl)c(Cl)c1)C(=O)c1cc(C(F)(F)F)cc(C(F)(F)F)c1`, the result was inactive.

As to `O=c1[nH]sc2ccccc12`, the result was inactive.
